In the supplement of paper PMC10849652:
Of roughly 8,800 targets only a part is listed; those with a hit were picked by preference. About 0.5% of all pairs of compound and target were hits.

How the values were obtained:
Test in all cases: log2 fold change, soluble protein after heating vs DMSO (PISA); higher = thermal stabilisation; K562 lysate, 10 uM; active = over 0.2 and 3.5 SD of the protein, either way, in both replicates (recomputed)
erlotinib = compound: C#Cc1cccc(Nc2ncnc3cc(OCCOC)c(OCCOC)cc23)c1 [erlotinib]
In short: (§1)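 Pellets of K562 cells were dounce-homogenised in PBS pH 7.4 with 1 mM MgCl2, and the crude extract was held at 1 mg/mL protein for a 30 min treatment with 10 μM compound. Aliquots were heated for 3 min over 48°C-58°C and pooled before NP-40 was added to 0.5% at 4°C. The supernatant from 21,000xg for 90 min was quantified by TMTpro 16plex LC-MS/MS with channel sums equalised. Values are reported from duplicates as log-two fold change in thermal stability relative to solvent controls.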

[1] = compound: C/C(=N\NC(=O)C1=CC(=CC=C1)S(=O)(=O)N2CCOCC2)/C3=C(C=CC(=C3)Cl)O
In short: as §1

[2] = compound: C1=CC(=CC=C1C2=NC3=C(N2)C=C(C=C3)C(=O)N)OC4=CC=C(C=C4)Cl
In short: as §1

[3] = compound: C1=CC2=C(C=CC(=C2)/C=C\3/C(=O)NC(=NCC4=CC=CS4)S3)N=C1
In short: as §1

[4] = compound: C1=CC2=NC=CN=C2C=C1/C=C/3\C(=O)NC(=O)S3
In short: as §1

[5] = compound: C1=CC=C(C=C1)C2=NC(=C(N2)C3=CC=NC=C3)C4=CC(=C(C=C4)Cl)O
In short: as §1

[6] = compound: C1=CC=C2C(=C1)C3=NNC4=CC=CC(=C43)C2=O
In short: as §1

IRAK-1-4 Inhibitor I = compound: C1COCCN1CCN2C3=CC=CC=C3N=C2NC(=O)C4=CC(=CC=C4)[N+](=O)[O-] [IRAK-1-4 Inhibitor I]
In short: as §1

ibrutinib = compound: C=CC(=O)N1CCC[C@@H](n2nc(-c3ccc(Oc4ccccc4)cc3)c3c(N)ncnc32)C1 [ibrutinib]
In short: as §1

ralimetinib = compound: CC(C)(C)Cn1c(N)nc2ccc(-c3[nH]c(C(C)(C)C)nc3-c3ccc(F)cc3)nc21 [ralimetinib]
In short: as §1

[7] = compound: CC(C)(O)CC(=O)NCCn1ccc2ncnc(Nc3ccc(Oc4cccc(C(F)(F)F)c4)c(Cl)c3)c21
In short: as §1

[8] = compound: CC(C)C1=C2N=C(C=C(N2N=C1)NCC3=CC=CC=C3)NCCCCCCN
In short: as §1

[9] = compound: CC1=C(C(CC(=O)N1)C2=CC=C(C=C2)C(F)(F)F)C(=O)NC3=C(C=C4C(=C3)C=NN4)F
In short: as §1

[10] = compound: CC1=C(C2=C(C=C1)C(=O)C3=CC=CC=C3N2CCCN)C
In short: as §1

[11] = compound: CC1=C(C=C(C=C1)NC(=O)C2=CC(=CC=C2)C(C)(C)C#N)NC3=CC4=C(C=C3)N=CN(C4=O)C
In short: as §1

[12] = compound: CC1=C(C=C(C=C1)NC(=O)C2=CC(=CC=C2)N(C)C)NC(=O)C3=CC=C(C=C3)O
In short: as §1

[13] = compound: C1CCN(C1)C(=O)NC2=CC=CC(=C2)NC3=NC=C(C(=N3)NCCC4=CN=CN4)Br
In short: as §1

[14] = compound: C1CN(CCC1(CC2=CC=C(C=C2)Cl)N)C3=NC=NC4=C3C=CN4
In short: as §1

[15] = compound: CC(=O)c1cnc2ccc(-c3cc(Cl)c(O)c(Cl)c3)nc2c1N[C@H]1CC[C@H](CN(C)C)CC1
In short: as §1

[16] = compound: CC1=CC=C(C=C1)SC2=C3C=C(SC3=CN=C2)C(=O)N
In short: as §1

Measured: log2 fold change

PPP2R5C isoform 2 (UniProt Q13362)
inactive: erlotinib 0.003 | [1] 0.044 | [2] 0.024 | [3] -0.046 | [4] 0.186 | [5] 0.024 | [6] 0.013 | IRAK-1-4 Inhibitor I 0.052 | ibrutinib -0.145 | ralimetinib -0.016 | [7] -0.02 | [8] 0.02 | [9] -0.012 | [10] 0 | [11] -0.155 | [12] 0.08

PECR (UniProt Q9BY49)
inactive: [13] -0.004 | [14] 0.056

PREP (UniProt H0Y5Y0)
inactive: [15] -0.051 | [16] 0.029

PPP1R11 (UniProt O60927)
UniProt O60927, sequence (O60927 whole entry, looked up): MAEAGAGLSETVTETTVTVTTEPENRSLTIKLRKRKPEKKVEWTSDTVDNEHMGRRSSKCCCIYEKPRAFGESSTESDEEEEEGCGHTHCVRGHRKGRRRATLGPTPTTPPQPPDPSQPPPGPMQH
inactive: erlotinib -0.046 | [2] 0.015 | [4] 0.01 | [5] 0.004 | [13] 0 | [14] -0.03 | IRAK-1-4 Inhibitor I 0.132 | ibrutinib -0.037 | [15] 0.058 | ralimetinib 0.062 | [7] -0.021 | [8] -0.024 | [9] 0.1 | [10] 0.052 | [11] 0.059 | [12] -0.037 | [16] -0.01

PPME1 (UniProt Q9Y570)
UniProt Q9Y570, sequence (Q9Y570 whole entry, looked up): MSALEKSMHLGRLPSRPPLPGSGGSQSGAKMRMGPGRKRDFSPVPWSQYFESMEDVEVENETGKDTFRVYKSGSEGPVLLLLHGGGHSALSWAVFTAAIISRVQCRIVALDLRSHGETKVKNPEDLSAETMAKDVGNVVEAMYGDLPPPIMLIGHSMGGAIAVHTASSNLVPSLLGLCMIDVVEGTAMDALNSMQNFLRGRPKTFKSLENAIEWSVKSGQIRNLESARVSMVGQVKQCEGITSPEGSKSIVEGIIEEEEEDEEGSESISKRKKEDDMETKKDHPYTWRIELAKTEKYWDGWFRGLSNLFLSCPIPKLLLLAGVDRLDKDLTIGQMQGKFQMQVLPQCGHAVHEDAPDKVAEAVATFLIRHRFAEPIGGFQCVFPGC
inactive: erlotinib 0.129 | [2] 0.003 | [4] -0.09 | [13] -0.025 | [14] -0.033 | ibrutinib -0.038 | [15] -0.072 | [8] -0.238 | [10] -0.018 | [16] -0.077

PIP5K1A (UniProt Q99755)
UniProt Q99755, sequence (Q99755 whole entry, looked up): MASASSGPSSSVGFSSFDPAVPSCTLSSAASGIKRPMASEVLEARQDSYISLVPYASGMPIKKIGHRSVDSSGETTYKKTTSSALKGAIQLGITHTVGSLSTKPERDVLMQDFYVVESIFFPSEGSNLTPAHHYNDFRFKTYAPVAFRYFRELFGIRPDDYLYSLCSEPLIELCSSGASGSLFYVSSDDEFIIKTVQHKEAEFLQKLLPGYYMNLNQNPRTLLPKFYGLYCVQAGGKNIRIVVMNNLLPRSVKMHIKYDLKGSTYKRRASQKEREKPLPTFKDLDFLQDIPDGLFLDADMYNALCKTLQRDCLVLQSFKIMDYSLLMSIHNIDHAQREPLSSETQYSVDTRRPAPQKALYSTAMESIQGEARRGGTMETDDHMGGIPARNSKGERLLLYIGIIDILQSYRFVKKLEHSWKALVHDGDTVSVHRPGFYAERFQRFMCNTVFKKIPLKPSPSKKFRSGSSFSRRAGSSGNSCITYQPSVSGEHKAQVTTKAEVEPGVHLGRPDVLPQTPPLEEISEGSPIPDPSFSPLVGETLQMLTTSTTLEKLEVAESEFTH
inactive: erlotinib 0.036 | [2] -0.14 | [4] 0.022 | [5] -0.062 | IRAK-1-4 Inhibitor I -0.195 | ibrutinib 0.012 | [15] 0.201 | ralimetinib -0.053 | [7] 0.001 | [8] 0 | [9] 0.056 | [10] -0.127 | [11] 0.105 | [12] 0.02 | [16] -0.053

PPIC (UniProt P45877)
inactive: erlotinib 0.049 | [1] -0.042 | [2] 0.119 | [3] 0.025 | [4] 0.265 | [5] -0.032 | [6] 0.036 | IRAK-1-4 Inhibitor I 0.06 | ibrutinib 0.278 | ralimetinib -0.17 | [7] 0.057 | [8] -0.021 | [9] -0.139 | [10] 0.138 | [11] 0.102 | [12] 0.05

PIK3CD (UniProt O00329)
UniProt O00329, sequence (O00329 whole entry, looked up): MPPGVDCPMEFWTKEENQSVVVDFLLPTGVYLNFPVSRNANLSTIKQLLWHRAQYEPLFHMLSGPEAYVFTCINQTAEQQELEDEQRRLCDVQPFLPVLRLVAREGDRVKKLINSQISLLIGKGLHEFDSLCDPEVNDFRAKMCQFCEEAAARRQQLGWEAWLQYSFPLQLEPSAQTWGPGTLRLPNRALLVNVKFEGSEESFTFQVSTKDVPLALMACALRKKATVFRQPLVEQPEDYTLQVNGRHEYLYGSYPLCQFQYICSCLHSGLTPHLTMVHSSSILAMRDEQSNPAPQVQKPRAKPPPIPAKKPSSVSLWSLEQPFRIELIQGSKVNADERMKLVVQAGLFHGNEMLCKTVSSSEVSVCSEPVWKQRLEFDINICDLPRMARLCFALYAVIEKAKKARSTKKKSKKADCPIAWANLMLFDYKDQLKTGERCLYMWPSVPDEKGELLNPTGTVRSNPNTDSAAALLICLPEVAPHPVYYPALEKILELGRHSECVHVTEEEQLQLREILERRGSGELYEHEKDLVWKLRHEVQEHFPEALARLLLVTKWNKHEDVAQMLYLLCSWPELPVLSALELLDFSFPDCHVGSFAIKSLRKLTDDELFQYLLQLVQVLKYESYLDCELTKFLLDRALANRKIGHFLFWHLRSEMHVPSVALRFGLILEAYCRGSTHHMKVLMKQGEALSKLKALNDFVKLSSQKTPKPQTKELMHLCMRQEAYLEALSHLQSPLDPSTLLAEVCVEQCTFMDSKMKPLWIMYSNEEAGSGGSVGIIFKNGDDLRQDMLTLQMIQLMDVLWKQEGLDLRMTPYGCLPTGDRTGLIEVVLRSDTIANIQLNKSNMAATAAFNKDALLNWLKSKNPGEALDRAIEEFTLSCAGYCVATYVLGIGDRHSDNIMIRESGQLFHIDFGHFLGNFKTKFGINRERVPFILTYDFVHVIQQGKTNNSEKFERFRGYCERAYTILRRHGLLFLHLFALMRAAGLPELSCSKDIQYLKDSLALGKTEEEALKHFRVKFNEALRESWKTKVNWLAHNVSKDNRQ
inactive: erlotinib -0.014 | [1] -0.162 | [2] -0.095 | [3] 0.034 | [4] 0.091 | [5] -0.031 | [6] 0.098 | IRAK-1-4 Inhibitor I 0.109 | ibrutinib -0.14 | [15] 0.222 | ralimetinib -0.017 | [7] -0.123 | [8] -0.12 | [9] 0.021 | [10] -0.032 | [11] 0.04 | [12] 0.098 | [16] -0.056

PRG4 (UniProt Q92954)
inactive: [4] -0.296 | [5] -0.027 | IRAK-1-4 Inhibitor I 0.057 | ibrutinib 0.267 | [15] -0.002 | ralimetinib 0.037 | [7] -0.109 | [9] -0.091 | [10] -0.029 | [11] -0.027 | [12] 0.035 | [16] 0.034

PDIA4, A0A499FI48
inactive: [10] -0.017 | [11] -0.066

NA (UniProt Q4G0T1)
active: [2] 0.348
inactive: erlotinib -0.178 | [5] 0.017 | IRAK-1-4 Inhibitor I 0.002 | ralimetinib 0.016 | [7] -0.096 | [8] -0.119 | [10] -0.061 | [11] -0.158 | [12] -0.151

PRADC1 (UniProt Q9BSG0)
UniProt Q9BSG0, sequence (Q9BSG0 whole entry, looked up): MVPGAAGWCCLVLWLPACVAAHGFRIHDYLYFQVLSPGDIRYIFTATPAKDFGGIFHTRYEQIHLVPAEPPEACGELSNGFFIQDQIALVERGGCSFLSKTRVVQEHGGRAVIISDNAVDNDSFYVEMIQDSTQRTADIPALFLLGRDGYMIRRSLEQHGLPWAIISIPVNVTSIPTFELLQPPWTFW
inactive: erlotinib -0.016 | [2] 0.027 | [4] 0.018 | [5] 0 | IRAK-1-4 Inhibitor I 0.017 | ibrutinib 0.026 | [15] -0.395 | ralimetinib -0.023 | [7] 0.041 | [8] -0.125 | [9] 0.026 | [10] -0.009 | [11] 0.072 | [12] 0.008 | [16] -0.023

PCBP2 (UniProt F8VRH0)
inactive: erlotinib 0.084 | [2] -0.182 | [5] -0.092 | IRAK-1-4 Inhibitor I 0.11 | [15] -0.014 | ralimetinib 0.087 | [7] -0.033 | [8] 0.051 | [9] 0.129 | [11] 0.017 | [12] 0.012 | [16] 0.027

POLR2M (UniProt Q6EEV4)
inactive: erlotinib 0.011 | [1] 0.164 | [2] -0.025 | [3] -0.031 | [4] -0.045 | [6] -0.111 | [13] 0.052 | [14] -0.01 | ibrutinib 0.005 | [15] -0.07 | [8] -0.109 | [10] 0.007 | [11] 0.157 | [16] 0.078

PRRG1 (UniProt O14668)
inactive: [5] -0.006 | IRAK-1-4 Inhibitor I 0.06 | ralimetinib 0.081 | [7] 0.072 | [12] -0.033

PIK3CG (UniProt P48736)
UniProt P48736, sequence (P48736 whole entry, looked up): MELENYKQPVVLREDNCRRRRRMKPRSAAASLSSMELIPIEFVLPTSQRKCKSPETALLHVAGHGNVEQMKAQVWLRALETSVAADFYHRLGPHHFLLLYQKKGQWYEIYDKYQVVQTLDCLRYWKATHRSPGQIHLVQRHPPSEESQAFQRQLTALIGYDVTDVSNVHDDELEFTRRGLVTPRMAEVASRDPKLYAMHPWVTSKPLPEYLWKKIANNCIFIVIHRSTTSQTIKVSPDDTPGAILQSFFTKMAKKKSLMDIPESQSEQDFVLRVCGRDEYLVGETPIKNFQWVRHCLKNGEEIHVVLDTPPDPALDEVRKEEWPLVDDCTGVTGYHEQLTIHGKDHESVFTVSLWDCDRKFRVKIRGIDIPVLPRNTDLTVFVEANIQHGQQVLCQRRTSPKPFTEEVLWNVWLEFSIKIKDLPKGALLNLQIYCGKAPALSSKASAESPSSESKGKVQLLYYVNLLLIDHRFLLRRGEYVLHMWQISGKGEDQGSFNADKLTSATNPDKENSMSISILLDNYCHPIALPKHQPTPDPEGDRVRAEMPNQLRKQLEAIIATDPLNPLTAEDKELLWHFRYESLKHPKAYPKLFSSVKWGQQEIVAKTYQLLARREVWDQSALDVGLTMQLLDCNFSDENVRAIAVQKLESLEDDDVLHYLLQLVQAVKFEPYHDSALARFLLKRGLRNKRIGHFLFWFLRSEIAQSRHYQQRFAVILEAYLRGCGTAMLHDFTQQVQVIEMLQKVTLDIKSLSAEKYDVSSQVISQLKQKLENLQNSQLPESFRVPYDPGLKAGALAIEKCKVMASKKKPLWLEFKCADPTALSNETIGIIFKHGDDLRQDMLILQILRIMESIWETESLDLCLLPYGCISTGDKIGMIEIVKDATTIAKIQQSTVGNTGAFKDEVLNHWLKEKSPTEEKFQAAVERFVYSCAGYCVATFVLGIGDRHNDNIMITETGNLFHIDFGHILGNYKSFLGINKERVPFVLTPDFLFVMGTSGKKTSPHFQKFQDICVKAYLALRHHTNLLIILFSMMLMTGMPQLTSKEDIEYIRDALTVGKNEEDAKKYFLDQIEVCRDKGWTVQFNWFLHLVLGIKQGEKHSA
inactive: erlotinib 0.045 | [1] 0 | [2] -0.011 | [3] 0.045 | [5] -0.047 | [6] -0.005 | [13] 0 | [14] 0.003 | IRAK-1-4 Inhibitor I -0.011 | ibrutinib -0.017 | ralimetinib 0.02 | [7] -0.047 | [8] -0.027 | [9] -0.054 | [10] -0.071 | [11] -0.025 | [12] 0.01

PTK2 isoform 2 (UniProt Q05397)
UniProt Q05397, sequence (Q05397 whole entry, looked up): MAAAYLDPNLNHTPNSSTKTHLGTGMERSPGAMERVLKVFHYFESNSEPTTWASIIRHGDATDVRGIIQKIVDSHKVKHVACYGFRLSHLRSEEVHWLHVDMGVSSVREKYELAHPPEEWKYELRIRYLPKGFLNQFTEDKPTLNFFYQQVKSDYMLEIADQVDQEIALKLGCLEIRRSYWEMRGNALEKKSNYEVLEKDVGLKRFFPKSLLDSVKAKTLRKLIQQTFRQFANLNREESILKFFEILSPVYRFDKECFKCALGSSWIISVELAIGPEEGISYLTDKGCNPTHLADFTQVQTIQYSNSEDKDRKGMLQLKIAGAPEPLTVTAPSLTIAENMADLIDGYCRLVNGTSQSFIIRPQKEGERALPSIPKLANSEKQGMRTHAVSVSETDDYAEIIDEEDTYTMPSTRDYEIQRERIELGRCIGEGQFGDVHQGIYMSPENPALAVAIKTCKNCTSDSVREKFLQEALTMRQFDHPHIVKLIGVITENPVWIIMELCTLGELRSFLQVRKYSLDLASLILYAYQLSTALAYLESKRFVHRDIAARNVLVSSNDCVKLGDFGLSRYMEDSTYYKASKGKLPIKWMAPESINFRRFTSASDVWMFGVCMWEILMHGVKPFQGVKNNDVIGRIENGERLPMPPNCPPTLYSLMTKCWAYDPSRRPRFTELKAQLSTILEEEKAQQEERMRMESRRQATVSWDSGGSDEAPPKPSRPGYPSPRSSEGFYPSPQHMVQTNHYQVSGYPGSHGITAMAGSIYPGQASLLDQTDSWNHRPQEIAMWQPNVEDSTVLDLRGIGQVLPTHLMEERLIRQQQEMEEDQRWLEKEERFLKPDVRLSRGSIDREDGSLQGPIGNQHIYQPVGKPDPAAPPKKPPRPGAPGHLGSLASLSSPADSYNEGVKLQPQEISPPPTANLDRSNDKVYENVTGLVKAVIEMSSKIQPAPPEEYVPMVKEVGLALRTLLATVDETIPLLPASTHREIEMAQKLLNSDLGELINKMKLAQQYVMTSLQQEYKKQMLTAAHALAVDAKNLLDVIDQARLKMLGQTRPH
inactive: erlotinib 0.002 | [2] 0.006 | [4] -0.114 | [13] 0.193 | [14] -0.016 | ibrutinib 0.173 | [15] -0.047 | [8] -0.002 | [10] -0.138 | [16] -0.053

PHF14 (UniProt O94880)
active: [9] 0.454
inactive: [1] 0.032 | [3] -0.01 | [4] -0.06 | [5] -0.086 | [6] 0.045 | [13] -0.423 | [14] 0.432 | IRAK-1-4 Inhibitor I 0.035 | ibrutinib -0.014 | [15] 0.03 | ralimetinib -0.024 | [7] -0.055 | [10] -0.003 | [12] -0.042 | [16] -0.128

PPP1R14C (UniProt Q8TAE6)
inactive: [1] 0.018 | [3] -0.092 | [4] -0.05 | [5] 0.001 | [6] 0.021 | [13] 0.052 | [14] -0.02 | IRAK-1-4 Inhibitor I -0.014 | ibrutinib 0.067 | [15] 0.007 | ralimetinib 0.057 | [7] 0.042 | [9] -0.028 | [10] -0.097 | [12] -0.123 | [16] 0.068

POLR2F (UniProt U3KPV3)
inactive: [13] -0.055 | [14] 0.084 | [10] 0.223

PYGO2 (UniProt Q9BRQ0)
inactive: erlotinib -0.047 | [2] 0.045 | [4] -0.039 | [5] 0.115 | [13] 0.012 | [14] 0.049 | IRAK-1-4 Inhibitor I 0.051 | ibrutinib 0.064 | ralimetinib 0.151 | [7] -0.122 | [8] -0.001 | [9] 0.005 | [10] 0.044 | [11] 0.011 | [12] -0.061

PPT2, A0A140T9Y1
inactive: [9] -0.142

PLXND1 (UniProt Q9Y4D7)
inactive: erlotinib -0.067 | [2] 0.073 | [4] -0.048 | [5] -0.016 | IRAK-1-4 Inhibitor I -0.032 | ibrutinib 0.138 | ralimetinib -0.081 | [7] -0.07 | [8] 0.046 | [9] -0.023 | [10] 0.112 | [11] -0.033 | [12] 0.218

PHKG1 isoform 2 (UniProt Q16816)
UniProt Q16816, sequence (Q16816 whole entry, looked up): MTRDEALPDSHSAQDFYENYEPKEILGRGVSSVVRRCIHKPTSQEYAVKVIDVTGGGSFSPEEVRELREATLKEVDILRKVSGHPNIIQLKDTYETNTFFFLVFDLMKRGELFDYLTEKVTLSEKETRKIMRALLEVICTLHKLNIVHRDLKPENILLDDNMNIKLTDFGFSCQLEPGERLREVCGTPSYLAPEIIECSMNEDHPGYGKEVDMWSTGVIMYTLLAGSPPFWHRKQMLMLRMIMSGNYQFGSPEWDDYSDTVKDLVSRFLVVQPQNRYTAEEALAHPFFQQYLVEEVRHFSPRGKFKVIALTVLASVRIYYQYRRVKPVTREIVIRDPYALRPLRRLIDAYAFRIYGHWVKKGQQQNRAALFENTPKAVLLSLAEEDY
inactive: erlotinib 0.003 | [1] -0.127 | [2] 0.187 | [3] 0.061 | [5] 0.029 | [6] 0.399 | [13] 0.157 | [14] 0.014 | IRAK-1-4 Inhibitor I -0.102 | [15] 0.595 | ralimetinib 0.02 | [7] -0.016 | [8] -0.003 | [9] -0.117 | [10] -0.196 | [11] 0.017 | [12] -0.02 | [16] -0.086

PFN3 (UniProt P60673)
UniProt P60673, sequence (P60673 whole entry, looked up): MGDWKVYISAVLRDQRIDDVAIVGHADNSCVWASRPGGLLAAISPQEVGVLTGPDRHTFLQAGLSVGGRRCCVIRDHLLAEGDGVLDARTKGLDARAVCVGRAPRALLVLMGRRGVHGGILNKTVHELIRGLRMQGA
inactive: [1] -0.231 | [3] -0.078 | [6] -0.162 | [13] -0.041 | [14] 0.155 | [15] 0.042 | [9] -0.02 | [11] -0.03 | [16] -0.02

PTMA isoform 2 (UniProt P06454)
inactive: [4] 0.015 | ibrutinib -0.053
